# The list is not random: actives were taken first. Their share in the collection is about 3.4%.
# PLCb3 inh: inhibitors of human phospholipase C beta3; Q01970; Purified PLC-beta3, fluorogenic substrate, fluorescence; inhibition, % at 12.2 µM; hit rate 0.18% among 370,000; AID 720704; in the data active means inhibition above about 11%;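 further: 0% = median of compound wells on plate and 100% = full blocker control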
# sPLA2-III inh: Inhibits HGIII-sPLA2 liposome hydrolysis, primary screen. Q9NZ20. QFRET BODIPY PC-A2 liposome hydrolysis, fluorescence. inhibition, % at 12.2 µM. hit rate 0.56% among 370,000. AID 743126;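 active means inhibition above mean plus 3 SD of compounds lying within the high and low control bounds, cut at about 19% in these data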;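 further: 0% = median of test compound wells and 100% = no enzyme DMSO wells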
# KLK7 zymogen act: activators of human kallikrein-7 zymogen. purified proKLK7, EDANS-DABCYL substrate fluorescence; 100% is mature enzyme control, 0% vehicle. activation, % at 7 µM. hit rate 0.9% among 370,000. AID 652039;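 active means activation above the mean of all tested compounds plus 3 SD, computed per campaign excluding outliers beyond control limits, cut at about 13% in these data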
# ADAM17 inh: ADAM17 inhibition, QFRET primary screen; recombinant ADAM17, EDANS/DABCYL FRET peptide cleavage; inhibition, % at 6.95 µM; hit rate 0.83% among 370,000; AID 720648; P78536;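 active means inhibition above the mean of compounds lying between control limits plus 3 SD, set per campaign, cut at about 8.5% in these data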;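 further: 0% = DMSO-only wells as the low control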
# PLC-gamma1 inh: PLC-gamma1 (human) inhibition, primary screen. P19174. purified PLC-gamma1, fluorogenic substrate, fluorescence. inhibition, % at 12.2 µM. hit rate 0.84% among 370,000; in the data active means inhibition above about 9.5%
# ADAM10 inh: inhibits human ADAM10. O14672. recombinant ADAM10, EDANS/DABCYL FRET peptide cleavage, 3 h. inhibition, % at 7 µM. hit rate 0.62% among 370,000. AID 720582;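 active means inhibition above a per-campaign cutoff equal to the mean of compounds falling between control-based bounds plus 3 SD, cut at about 20% in these data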;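 further: 0% = DMSO wells while the 100% control is not disclosed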
# proKLK7 act conf: confirmation of human kallikrein-7 zymogen activators; shares compounds with KLK7 zymogen act; purified proKLK7, EDANS-DABCYL substrate fluorescence; scaled: vehicle 0, mature enzyme 100; activation, % at 7 µM; hit rate 68% among 3,200; AID 686949;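 active means activation, as change over the incubation, above the mean of all tested compounds plus 3 SD, cut at about 13% in these data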
# EDANS interfere: fluorescence interference counter-screen for KLK7 activators; shares compounds with KLK7 zymogen act; EDANS-DABCYL substrate fluorescence interference, no enzyme, 4 h; solvent 0%, active enzyme control 100%; activation, % at 7 µM; hit rate 80% among 3,200; AID 686952;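 active means activation above the all-compound mean plus 3 SD, ignoring values outside control-based bounds, cut at about 4.8% in these data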;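 further: value is the 4 h activation minus the activation read at time zero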
# EDANS interf: counter-screen for kallikrein-7 activators: EDANS-DABCYL interference, dose response. EDANS-DABCYL peptide fluorescence interference, no enzyme. EC50, µM. hit rate 20% among 250. shares compounds with KLK7 zymogen act;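 active means compounds that raise the fluorescence signal in this interference counterscreen, with EC50 at or below 10 µM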;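 further: intact quenched peptide substrate alone read at 355 nm excitation and 520 nm emission; signal is fluorescence gain from T0 to T4 after four hours at room temperature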
# Active calls of the source: *; i = inactive; . = no result given.
SMILES,PLCb3 inh,sPLA2-III inh,KLK7 zymogen act,ADAM17 inh,PLC-gamma1 inh,ADAM10 inh,proKLK7 act conf,EDANS interfere,others
COc1ccc(/C=C/C(=O)c2cc(F)ccc2OC(=O)c2ccc(OC)c(OC)c2)cc1OC,-31.8,-6.4,1.3,-1.4,-28.2,4.5,.,.,
O=S1(=O)c2ccc(N3CC[C@H](O)C3)cc2O[C@H]2CCN1C2,-3.8,4.4,-0.7,-6.5,0.7,-4.4,.,.,
CC(C)(C)OC(=O)NCc1ccc(NC(=O)c2nc[nH]c2C(=O)N[C@@H](Cc2ccccc2)C(=O)OCc2ccccc2)cc1,0.1,-8.3,-4.0,3.4,0.8,14.4,.,.,
Cc1cc(NCCCCO)n2c(nc3ccccc32)c1C#N,-342.6,0.9,42.7*,-271.4,-295.2,i,46.9*,37.4*,EDANS interf=>69.5
CCN(CC)CCCNc1cc(C)c(C#N)c2nc3ccccc3n12,i,1.6,68.9*,i,i,i,38.4*,40.4*,
COc1ccnc2c1c(=O)n(Cc1ccccc1Cl)c(=O)n2C,-3.6,5.2,-0.1,-3.5,0.5,4.3,.,.,
O=C1NC(C2CC3C=CC2C3)Nc2ccccc21 (stereo not given),-484.4,-2.5,23.5*,-276.3,-400.2,i,25.1*,21.1*,EDANS interf=>69.4
CCc1cc(C(=O)NNC(=O)CCN2CCN(c3ccccc3)CC2)sc1C,-7.4,4.6,0.4,-3.3,0.8,8.6,.,.,
CSc1nc(N2CCOCC2)nc2ccc(C)cc12,-465.1,14.3,34.9*,-279.4,-376.1,i,-31.5,-42.6,
C[C@@H]1CCN(C2CC2)S(=O)(=O)c2ccc(N3CC[C@@H](N(C)C)C3)cc2O1,1.3,-0.8,-0.2,-4.6,-3.1,-0.8,.,.,
CCC(CC)C(=O)Nc1ccc(-c2cn3cccnc3n2)cc1,i,5.1,61.5*,i,i,i,66.0*,64.2*,
Cc1cccc(Cl)c1NC(=S)NN,-3.9,5.1,-0.8,-6.9,-1.4,-0.9,.,.,
COc1ccc2[nH]c3c(c2c1)CCN1C(=O)C(CC(=O)NCc2ccco2)C[C@H](C(=O)N(C(C)C)C(C)C)[C@@]31C (stereo not given in full),-2.9,-13.7,-1.1,-1.6,1.8,4.2,.,.,
CCOC(=O)N1CCN(C(=O)c2ccc3nc4ccsc4c(=O)n3c2)CC1,-462.9,2.6,14.5*,-224.5,-363.4,i,24.8*,20.4*,EDANS interf=>69.5
Cc1cc(=O)oc2c3c(cc(OCC(=O)NCCN4CCOCC4)c12)OC(C)(C)CC3,i,1.6,34.5*,i,i,i,56.9*,70.2*,
Nc1nonc1OCCOCCOCCOc1nonc1N,1.7,1.4,-0.1,-2.8,-0.1,2.7,.,.,
N=C1c2c(cc(=O)n3c2[nH]c2ccccc23)CN1CCN1CCOCC1,-436.4,-3.6,14.9*,i,-301.5,i,-5.7,-6.0,
Cc1ccc(NC(=O)CC2SC(=O)N(c3ccccc3)C2=O)cc1 (stereo not given),-2.1,-15.0,-0.2,-1.8,-2.1,5.3,.,.,
N#CC1=C(N)C(C#N)(C#N)[C@H](c2ccncc2)[C@H]2CN(C(=O)OCc3ccccc3)CC=C12,-132.8,-4.1,30.7*,-100.0,-105.4,-281.8,26.7*,21.5*,
COc1ccc(CNC(=O)C[C@H]2C[C@H](C(=O)N3CCOCC3)[C@@]3(C)c4[nH]c5cc(-c6ccco6)ccc5c4CCN3C2=O)cc1OC,-431.1,-16.2,99.8*,-77.5,-334.0,-249.5,56.9*,64.1*,
CCC(C)N(C(=O)CN1C(=O)C2CCCCN2C(=O)c2ccccc21)C(C)CC (stereo not given),-2.8,-1.7,0.2,-2.8,-1.5,-8.9,.,.,

# Source: PubChem BioAssay
